# Rows were chosen to be rich in hits. Some 11% of all compounds tested hit in one or more screens of this group.
# Luciferase inh – Photinus pyralis luciferase inhibition | 76,000 tested, 2.5% active | purified P. pyralis luciferase, luminescence, biochemical | Potency, µM (titrated, usually from 115 µM), actives largely listed as inhibitors; also: nearly all actives have a fitted effect of over 65% in size
# Target sequence (P08659 whole entry, looked up): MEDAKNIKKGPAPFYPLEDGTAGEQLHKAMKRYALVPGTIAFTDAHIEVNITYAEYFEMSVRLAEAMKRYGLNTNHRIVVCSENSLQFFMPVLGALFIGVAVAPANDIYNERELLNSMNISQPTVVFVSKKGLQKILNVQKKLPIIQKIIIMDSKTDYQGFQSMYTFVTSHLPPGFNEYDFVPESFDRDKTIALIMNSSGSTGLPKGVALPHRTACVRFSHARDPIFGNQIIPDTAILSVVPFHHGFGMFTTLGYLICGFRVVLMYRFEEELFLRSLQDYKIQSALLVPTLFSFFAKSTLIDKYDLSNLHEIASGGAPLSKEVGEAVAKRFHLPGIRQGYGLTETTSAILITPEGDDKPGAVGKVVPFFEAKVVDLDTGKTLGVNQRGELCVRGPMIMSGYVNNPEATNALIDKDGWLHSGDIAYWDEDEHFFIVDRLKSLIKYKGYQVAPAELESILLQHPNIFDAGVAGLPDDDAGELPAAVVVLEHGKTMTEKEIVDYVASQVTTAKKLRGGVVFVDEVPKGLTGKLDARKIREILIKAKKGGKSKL
#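 Inhibitors were tested against purified firefly luciferase in a biochemical, low-substrate format (both substrates at 10uM) and luminescence measured with a CCD imager.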
# NPR1 antag – human Npr1 receptor antagonism; P16066; HEK293 hNpr1 GloSensor cGMP, ANP-stimulated luminescence; Potency, µM (series often up to 46.3 µM), for inactives: top-dose activity change, negative = inhibition, most hits filed as inhibitors; 76,000 tested, 1.6% active; AID 1347048; calls by dose curve; also: nearly all actives have a fitted effect of over 60% in size
#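 Compound pre-incubated 30 min at room temperature on GloSensor-loaded HEK293 cells stably carrying hNpr1 and the pGS-40F cGMP biosensor. Stimulation uses hNppA at 0.1 nM final; luminescence is taken at baseline and 20 min post-agonist.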
# NIH3T3 tox – cytotoxic compounds in NIH 3T3 cells; NIH 3T3 viability, CellTiter-Glo ATP luminescence, 48-72 h; 94,000 tested, 4.3% active; Potency, µM (titrated, usually from 96.7 µM), without a hit: at the highest dose activity change, negative = cytotoxicity, hits mostly inhibitors; AID 1345082; also: nearly all actives have a fitted effect of over 55% in size
#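 ATP-dependent luminescence (CellTiter-Glo) served as the viability signal for NIH 3T3 cells treated with compound for 48 or 72 hr at 37 °C.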
# HEK cytotox – HEK 293 cell cytotoxicity | Potency, µM (top dose mostly 115 µM), for inactives: top-dose activity change, negative = cytotoxicity, actives largely listed as inhibitors | HEK 293 viability, ATP luminescence (CellTiter-Glo), 48-72 h | 94,000 tested, 6.6% active | AID 1345083; also: nearly all actives have a fitted effect of over 60% in size
#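 Read-out: CellTiter-Glo ATP luminescence. Cells: HEK 293, 250 cells/well. Exposure: 48 or 72 hr, 37 degree Celsius.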
# An asterisk follows results filed as active; i = inactive; ? = inconclusive; . = no result given; [ ] = remark or other dose. Unless noted, calls follow the shape of the dose curve; as a rule, active = well fitted curve in the direction sought with a large enough effect; inconclusive = small, poorly fitted or top-dose-only effect, or another doubt; inactive = no such curve, though single readings can be large; an effect the other way counts as inactive or inconclusive. % is scaled to controls: 0 for no effect and ±100 for the full control effect; potency is read from the fitted curve at half-maximal effect.
SMILES,Luciferase inh,NPR1 antag,NIH3T3 tox,HEK cytotox
CCn1c(C2CCCN(C(=O)NC(C)C)C2)nn(C)c1=O (stereo not drawn),i,1%,-2%,3%
CC(Oc1ccccc1)C(=O)N1CCCN(c2cc(-c3ccc(Cl)cc3)[nH]n2)CC1 (stereo not drawn),i,?,?,40µM*
COc1ccccc1CNC(=O)C[C@@H]1CCNC[C@@H]1Cc1cc(-c2ccccc2)on1,i,-22%[70.6 µM],79µM*,63µM*
CN1CC2(CCN(C(=O)c3ccccc3F)CC2)CC(c2ccccc2)C1=O (stereo not drawn),i,0%,-21%,-17%
O=C(Nc1ccc2c(N3CCCCC3)ncnc2c1)c1ccc(F)cc1F,?,3%,22µM*,16µM*
O=C(c1cc2ccccc2[nH]1)N1CCN(c2cc(-c3ccccc3)[nH]n2)CC1,?,-10%,35µM*,?
Cc1nnc(-c2cc(-c3ccsc3)ccn2)n1-c1ccccc1,i,-8%[70.6 µM],?,?
COC1C(=O)N(CC2CC2)C12CCN(S(=O)(=O)Cc1ccccc1F)CC2 (stereo not drawn),.,.,-23%,-11%
COc1ccccc1-c1ccc(C(=O)N2CCC(NC(=O)c3ccc(F)cc3)CC2)cc1,.,.,-6%,-12%
COc1ccc(C2(C(=O)N3CCCN(c4cc(-c5ccc(C)c(C)c5)[nH]n4)CC3)CC2)cc1,i,?,32µM*,25µM*
CC(C)C(=O)Nc1cc(-c2ccncc2)nn1C,.,.,-1%[138 µM],-4%[172 µM]
CCC(=O)N1Cc2ccccc2CC2(CCCN2CC2CCCC2)C1 (stereo not drawn),.,.,-4%,?
CC(C)Oc1ccc2c(NC(=O)CCn3cnnn3)nn(CC(F)(F)F)c2c1,i,8%,-18%,-5%
COc1ccc(NC(=O)N2Cc3[nH]cnc3C[C@H]2c2nc(-c3ccc(C)cc3)no2)cc1,63µM*,?,?,?
CNC(=O)N1CCC(C2CCN(C(=O)Cc3ccccc3)C2)CC1 (stereo not drawn),i,2%,-10%,-22%
CNC(=O)c1cc(C2CC2)nc2onc(C3CCN(C(=O)Cc4ccccn4)C3)c12 (stereo not drawn),.,.,-16%,-21%
Cc1cnc(C2CC2)n1C1CCCN(C(=O)c2ccco2)C1 (stereo not drawn),i,7%,-15%,-15%
O=C(Cc1ccccc1)N1CCC2(CC1)CC(N(C(=O)c1ccccc1)C1CC1)CCO2 (stereo not drawn),i,-14%,-17%,?
COC(=O)NC1CCCN(Cc2ccc(-c3cccc(OC)c3)cc2)C1 (stereo not drawn),.,.,?,45µM*
Cc1ccc(NC(=O)CCC2CCN(C(=O)c3ccccc3)CC2)cc1F,?,-26%,?,28µM*
CC(Cn1cccn1)C(=O)N1CCc2onc(-c3ccc(F)c(F)c3)c2C1 (stereo not drawn),i,-11%,-28%,?
COc1cccc(CN2C(=O)CCCCC2C(=O)N2CCN(c3ncccn3)CC2)c1 (stereo not drawn),.,.,-6%,1%
Cc1cccc(NC(=O)Nc2ccc(C)n(CC(=O)NC(C)C)c2=O)c1,7.1µM*,-2%,-24%,?
Clc1cccc(-c2ncc[nH]2)c1,.,.,-10%[174 µM],3%[230 µM]
COCCNc1nc(-c2c(C)noc2C)cc2cc(CO)oc12,i,4%[70.6 µM],?,-15%[172 µM]
SMILES,Luciferase inh,NPR1 antag,NIH3T3 tox,HEK cytotox
COc1ccc(-c2cccc(C(=O)N3CCN(c4ncccn4)CC3)c2)nn1,.,.,-12%,-1%
CCOC(=O)C1CCN(C(=O)CC(c2ccc3c(c2)OCO3)c2c[nH]c3ccccc23)CC1 (stereo not drawn),i,0%,?,?
Cc1ccc(CN2CCN(c3nc(C)ccc3C#N)CC2CCO)cc1 (stereo not drawn),i,-3%,-26%,?
O=c1ncn(Cc2ccccc2)c2ccc(-c3ccc(F)cc3F)nc12,i,-2%[70.6 µM],89µM*,-13%[172 µM]
CN(CC1CCOC1)C(=O)c1cccc(Cl)c1 (stereo not drawn),i,0%,3%,-2%
CCOC(=O)C1CCN(C(=O)CC(c2ccc(OC)c(OC)c2)c2c[nH]c3c(CC)cccc23)CC1 (stereo not drawn),i,3%,?,79µM*
O=C1c2c(nc(COc3ccc(F)cc3)n2Cc2ccccc2)NCCN1CCOc1ccccc1,i,?,?,?
CCNc1cc(N2CCC(CCC(=O)NCCc3ccccn3)CC2)ncn1,i,-8%,-24%,-6%
N#Cc1ccc(CN2CCC3(COc4ccccc4C(=O)N3)C2)cc1 (stereo not drawn),i,?,32µM*,63µM*
O=C(c1cccc(OC(F)(F)F)c1)N1CCN(c2cc(-c3cccs3)[nH]n2)CC1,i,-25%,?,?
O=C(CC1CCCN(c2cnn(CC3CC3)c(=O)c2)C1)NC1CCCC1 (stereo not drawn),i,0%,-21%,-14%
COc1ccc(-c2cccc(C(=O)N3CCC(NC(=O)c4ccc(Cl)nc4)CC3)c2)nn1,.,.,-9%,?
CCC(C(=O)N1CCCN(c2cc(-c3ccc(OC)cc3)[nH]n2)CC1)c1ccccc1 (stereo not drawn),i,-2%,?,40µM*
COCCNc1ncc(-c2cccc(OC)c2)c2c1OCC2,18µM*,-3%[70.6 µM],?,?
COc1cccc(-c2cc3c(ccn3Cc3cccnc3)c(C3=CCOCC3)n2)c1OC,i,0%[70.6 µM],71µM*,100µM*
c1ccc(-c2nnc3ccc(Nc4ccc(N5CCOCC5)cc4)nn23)nc1,?,-5%[70.6 µM],?,63µM*
COCCOc1ncccc1-c1noc([C@@H]2CCCN2Cc2ccc(C(=O)O)cc2)n1,i,-13%[70.6 µM],-10%[138 µM],4%[172 µM]
CC(CCc1ccccc1)NC(=O)C1CN(C2CCCC2)C(=O)N1 (stereo not drawn),.,.,-20%[138 µM],-2%[172 µM]
Cc1nc(CCC(=O)NCc2ccc3[nH]c(-c4ccccc4F)c(C)c3c2)n[nH]1,16µM*,-1%,?,?
Cc1ccc(-n2c(C3CCN(C(=O)CCc4ccccc4)CC3)n[nH]c2=O)cc1,i,-1%,?,-3%
COc1cccc(CN2Cc3cc(NC(=O)CC(C)(C)C)ccc3OC(C)C2=O)c1OC (stereo not drawn),i,-2%,-24%,?
COc1ccc(C(=O)Nc2ccc(C(O)[C@H]3COCC(=O)N3CC(C)C)cc2)cc1 (stereo partly drawn),25µM*,-2%[70.6 µM],3%[174 µM],?
CCC(CC)n1c(=O)n(Cc2cc(C(C)C)no2)c2cc(C(=O)O)cnc21,i,3%,79µM*,-23%
O=C1CCN(CC(O)Cc2ccccc2)c2ccccc2CCN1C/C=C/c1ccccc1 (stereo not drawn),.,.,?,22µM*
O=C(COc1ccc(Cl)cc1)N1CCN(c2cc(-c3ccccc3)[nH]n2)CC1,i,-27%,?,89µM*
O=C1Nc2ccc(-c3ccc4c(c3)OCO4)cc2C(=O)N2CCN(C(=O)c3cccs3)C[C@@H]12,i,6%,35µM*,32µM*
c1cncc(Nc2cc3c(cn2)CN(Cc2ccc4[nH]ccc4c2)CCN3)c1,40µM*,-23%[70.6 µM],?,89µM*
